Shown are actives, neighbours in structure and some others; about 2.6% of the full set was active somewhere.
FH mod – Identification of activators of human fumarate hydratase by quantitative high-throughput screening. Fumarate hydratase, mitochondrial (Homo sapiens), P07954. AID 1347055, 2019. Potency, µM (top dose mostly 79.9 µM), most hits filed as inhibitors. FH coupled MDH/diaphorase resazurin fluorescence, 15 min. 54,000 tested, 0.22% active; further: the screen sought activators but most active calls are inhibition curves; nearly all actives have a fitted effect of over 45% in size
Target sequence (P07954 whole entry, looked up): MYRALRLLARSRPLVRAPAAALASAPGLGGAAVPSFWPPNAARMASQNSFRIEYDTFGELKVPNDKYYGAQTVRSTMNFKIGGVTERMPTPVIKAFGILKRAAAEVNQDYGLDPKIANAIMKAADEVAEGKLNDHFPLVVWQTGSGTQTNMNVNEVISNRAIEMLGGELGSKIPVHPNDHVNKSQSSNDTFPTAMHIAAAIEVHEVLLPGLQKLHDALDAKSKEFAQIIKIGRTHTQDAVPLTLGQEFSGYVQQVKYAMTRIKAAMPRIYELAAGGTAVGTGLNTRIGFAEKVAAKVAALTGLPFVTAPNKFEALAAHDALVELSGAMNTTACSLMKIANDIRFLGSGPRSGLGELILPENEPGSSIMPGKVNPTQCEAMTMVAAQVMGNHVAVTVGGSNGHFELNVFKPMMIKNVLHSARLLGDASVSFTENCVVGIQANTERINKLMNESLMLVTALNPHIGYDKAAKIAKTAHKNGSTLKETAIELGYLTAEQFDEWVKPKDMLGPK
HTT-AS act – activates huntingtin-antisense promoter activity. 48,000 tested, 0.24% active. AID 1508624. Potency, µM (top dose mostly 57.5 µM), most hits filed as activators. HEK293 HTT-AS promoter firefly luciferase reporter, 24 h; response scale: percent change from vehicle, -100% = no light; further: nearly all actives have a fitted effect of over 55% in size
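HEK293 luciferase promoter-reporter cells (2,500/well) plated 24 h, then compounds added at up to 57.5 uM final for 24 h at 37 °C. Firefly luminescence by Dual-Glo, normalized to vehicle (0%) and zero RLU (-100%).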
HTT promoter inh – HTT promoter inhibition; HEK293 HTT promoter firefly luciferase reporter, 24 h; Potency, µM (doses to about 57.5 µM), usual class: inhibitors; 48,000 tested, 0.93% active; further: nearly all actives have a fitted effect of over 50% in size
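Luminescence was read after Dual-Glo reagent and a 10 min room-temperature incubation. Values were normalized to vehicle (0% activity) and zero RLU (-100% activity). Reporter HEK293 cells had been exposed to compounds (up to 57.5 uM final) for 24 h.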
NTMT1 inh – NTMT1 methyltransferase inhibition; Q9BV86; NTMT1 MTase-Glo SAH luminescence, purified enzyme; 59,000 tested, 2.5% active; Potency, µM (highest dose often 114 µM), actives largely listed as inhibitors; further: nearly all actives have a fitted effect of over 65% in size
Target sequence (Q9BV86 whole entry, looked up): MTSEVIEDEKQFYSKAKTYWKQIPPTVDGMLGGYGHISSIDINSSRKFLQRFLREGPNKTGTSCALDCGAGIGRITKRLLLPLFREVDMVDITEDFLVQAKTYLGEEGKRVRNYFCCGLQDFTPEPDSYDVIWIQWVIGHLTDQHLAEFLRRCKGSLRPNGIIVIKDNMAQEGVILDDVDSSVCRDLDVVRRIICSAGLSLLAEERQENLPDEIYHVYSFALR
CLK4 inh-1 – CLK4 kinase inhibition, SAR round 2; shares compounds with NTMT1 inh; recombinant Clk4, Kinase-Glo ATP luminescence, 4.5 h; Potency, µM (top dose mostly 76.9 µM), usual class: inhibitors; 90 tested, 90% active; AID 493204
CLK4 inh-2 – blocks human CLK4 kinase in radiometric assay | shares compounds with NTMT1 inh | Potency, µM, most hits filed as inhibitors | Reaction Biology kinase assay, 10 uM ATP | 65 tested, 100% active | AID 504421; calls by dose curve
DYRK1A inh – blocks human DYRK1A kinase in radiometric assay; shares compounds with NTMT1 inh; Reaction Biology kinase assay, 10 uM ATP; Potency, µM, actives largely listed as inhibitors; 65 tested, 90% active; AID 504424;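 active means compounds that showed inhibition of Dyrk1a and received a fitted potency; inactive means compounds that showed no inhibition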
CLK2 RBC – blocks human CLK2 kinase in radiometric assay | shares compounds with NTMT1 inh | 65 tested, 90% active | Reaction Biology kinase assay, 10 uM ATP | Potency, µM, most hits filed as inhibitors;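 active means compound that inhibits Clk2 kinase in the dose series, with an IC50 potency reported; inactive means no inhibition seen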
CLK3 RBC – CLK3 kinase inhibition | shares compounds with NTMT1 inh | recombinant CLK3 kinase assay, 10 uM ATP | Potency, µM, usual class: inhibitors | 65 tested, 40% active | AID 504428;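 active means compounds that inhibited Clk3 enough in the ten-dose series to give a half-maximal potency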
DYRK1B inh – inhibitors of human Dyrk1b kinase; shares compounds with NTMT1 inh; Recombinant Dyrk1b kinase assay, 10 uM ATP; Potency, µM, usual class: inhibitors; 65 tested, 80% active;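 active means compounds whose dose response shows an inhibitor phenotype against the kinase Dyrk1b; inactive means compounds showing no inhibitor phenotype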
CLK1 RBC – blocks human CLK1 kinase activity; shares compounds with NTMT1 inh; recombinant Clk1 kinase assay, 10 uM ATP; Potency, µM, usual class: inhibitors; 65 tested, 90% active; AID 504430;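 active means compounds that block the splicing kinase Clk1 enough to give a fitted half-inhibition concentration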
Sfp PPTase inh – Sfp PPTase inhibition, chemistry optimization; shares compounds with NTMT1 inh; purified Sfp PPTase enzyme activity, qHTS; Potency, µM (series often up to 114 µM), usual class: inhibitors; 230 tested, 78% active
HM489 growth – reduces growth of B. subtilis HM489 strain; 220 tested, 50% active; shares compounds with NTMT1 inh; Potency, µM (highest dose often 114 µM), usual class: inhibitors; B. subtilis HM489 (acpS-) growth, BacTiter-Glo, 5 h
Sfp gel opt – inhibitors of Bacillus subtilis Sfp PPTase, gel-based followup; shares compounds with NTMT1 inh; purified Sfp PPTase, gel-based product detection; Potency, µM (titrated, usually from 250 µM), actives largely listed as inhibitors; 220 tested, 54% active
Sfp gel – Sfp phosphopantetheinyl transferase inhibition, gel detection; shares compounds with NTMT1 inh; purified Sfp PPTase, gel-based product detection; 45 tested, 90% active; Potency, µM (top dose mostly 250 µM), usual class: inhibitors
Sfp inh SAR2 – Sfp phosphopantetheinyl transferase inhibition, SAR round 2. shares compounds with NTMT1 inh. purified Sfp enzyme, PPTase activity, qHTS. AID 602370. 230 tested, 87% active. Potency, µM (titrated, usually from 57.1 µM), actives largely listed as inhibitors
hGST A1-1 inh – counter-screen for Sfp PPTase inhibitors: hGST A1-1 inhibition. hGST A1-1 enzyme activity counter-screen, qHTS. 55 tested, under 10 active. shares compounds with NTMT1 inh. AID 602391. Potency, µM (series often up to 114 µM), usual class: inhibitors
HSD17B4 inh – HSD17B4 (human) inhibition, HPGD counter-screen; shares compounds with NTMT1 inh; purified HSD17B4, estradiol/NAD+, NADH fluorescence; Potency, µM (titrated, usually from 57.1 µM), usual class: inhibitors; 230 tested, 10% active
ALDH1A1 inh – ALDH1A1 (human) inhibition, HPGD counter-screen | shares compounds with NTMT1 inh | recombinant ALDH1A1, NADH fluorescence, propionaldehyde/NAD+ | Potency, µM (doses to about 57.1 µM), hits mostly inhibitors | 230 tested, 93% active
NNMT inh – blocks human NNMT methyltransferase; 120 tested, 10% active; Potency, µM (top dose mostly 57.1 µM), usual class: inhibitors; NNMT MTase-Glo luminescence, SAH detection; shares compounds with NTMT1 inh
Large screens that a line does not name were inactive (follow-up assays come after a bar, where shown); ! = not confirmed by another sample. Unless noted, the call rests on the fitted dose curve; in most records, active means well fitted curve in the direction sought with a large enough effect; inconclusive means small, poorly fitted or top-dose-only effect, or another doubt; inactive means no such curve, though single readings can be large; an effect the other way counts as inactive or inconclusive.

CC(C)CC(=O)NCCn1cc(C(=O)O)c(=O)cc1C(O)c1ccccc1 (configuration not stated)	none (no result: HTT-AS act, HTT promoter inh)
COC(=O)COc1ccc2oc(-c3ccc(OC)cc3)cc(=O)c2c1	HTT-AS act inconclusive
Oc1ccc2c(-c3c(-c4ccccn4)nn4c3CCC4)ccnc2c1	none (no result: HTT-AS act, HTT promoter inh)
COc1cc2ccccc2cc1C(=O)N1CCN(c2nc3ccc(F)cc3s2)CC1	HTT promoter inh inconclusive
CCOC(=O)c1cc2c([nH]1)CCCC2=O	none (no result: FH mod, HTT-AS act, HTT promoter inh)
C[C@@H]1O[C@@H](O[C@H]2[C@H](OC(=O)[C@]34CCC(C)(C)C[C@H]3C3=CCC5[C@@]6(C)C[C@H](O)[C@H](O[C@@H]7O[C@H](CO)[C@@H](O[C@H]8OC[C@](O)(CO)[C@H]8O)[C@H](O)[C@H]7O)[C@@](C)(CO)C6[C@H](O)C[C@@]5(C)[C@]3(C)C[C@H]4O)OC[C@H](O)[C@@H]2O)[C@H](O)[C@H](O)[C@H]1O[C@@H]1OC[C@@H](O)[C@H](O[C@@H]2OC[C@](O)(CO)[C@H]2O)[C@H]1O (some centres not stated)	none (no result: HTT-AS act, HTT promoter inh)
O=c1[nH]cnc2c([C@@H]3N[C@H](CO)[C@@H](O)[C@H]3O)c[nH]c12	NTMT1 inh inconclusive (no result: HTT-AS act, HTT promoter inh)
Cc1cc(NS(=O)(=O)c2ccc(NC(=O)c3ccc(Cl)c(Cl)c3)cc2)no1	none (no result: FH mod, HTT-AS act, HTT promoter inh)
CCNC(=O)c1ccc(-c2ccc3ncnc(NCc4nccs4)c3c2)o1	NTMT1 inh inconclusive (no result: FH mod, HTT-AS act, HTT promoter inh) | CLK4 inh-1 0.52µM | CLK4 inh-2 0.88 | DYRK1A inh 5.1µM | CLK2 RBC 19µM | CLK3 RBC inactive | DYRK1B inh 5µM | CLK1 RBC 7µM
O=C(OCC#CCSc1nnc(-c2ccc3ccccc3c2)o1)c1ccc(F)cc1	none (no result: FH mod, HTT-AS act, HTT promoter inh)
Cc1ccnc(NC(=S)N2CCN(c3ccc(Cl)c(Cl)c3)CC2)c1	NTMT1 inh inconclusive (no result: FH mod, HTT-AS act, HTT promoter inh) | Sfp PPTase inh 1.2µM | HM489 growth 2.6µM | Sfp gel opt inactive | Sfp inh SAR2 0.73µM | HSD17B4 inh inactive | ALDH1A1 inh 2.4µM
Cc1cc(C)nc(NC(=S)N2CCN(c3ccc(Cl)c(Cl)c3)CC2)c1	none (no result: FH mod, HTT-AS act, HTT promoter inh) | Sfp PPTase inh 2.1µM | HM489 growth 5.9µM | Sfp gel opt 12µM | Sfp gel 3µM | Sfp inh SAR2 0.91µM | hGST A1-1 inh inconclusive | HSD17B4 inh inactive | ALDH1A1 inh 8.6µM
O=C([C@@H]1CCCN(c2ccc3[nH]c(C4(n5cc(Cl)cn5)CC4)nc3n2)C1)N1CCCC1	NTMT1 inh inconclusive (no result: HTT-AS act, HTT promoter inh) | NNMT inh inactive
COc1cc2c(cc1OC)CN(CCc1ccc(NC(=O)c3cccc4c(=O)c5cccc(OC)c5[nH]c34)cc1)CC2	NTMT1 inh 28µM! | NNMT inh 4µM
CC(O)C(O)/C=C/C=C/C(=O)O[C@@H]1C=C2COC(=O)[C@]2(O)[C@@]2(C)CCCC(C)(C)C12 (some centres not stated)	none (no result: HTT-AS act, HTT promoter inh)
CCc1ccccc1NC(=O)CCCN1C(=O)COc2ccc(C)cc21	none
Cc1ccnc(NC(=S)N2CCN(c3cccc(N(C)C)c3)CC2)c1	none (no result: FH mod, HTT-AS act, HTT promoter inh) | Sfp PPTase inh 9.4µM | HM489 growth 37µM | Sfp gel opt 1.3µM | Sfp gel 8.5µM | Sfp inh SAR2 5.8µM | hGST A1-1 inh inconclusive | HSD17B4 inh inconclusive | ALDH1A1 inh 1.7µM

Screening results as filed in PubChem.
